# Results filed as inconclusive are left out. Activity calls are given as the source filed them. Calls follow the shape of the dose curve; as a rule, active = well fitted cell-killing curve with a large enough effect in the repeat runs; inconclusive = weak or mixed curves, or effect the other way; inactive = no such curve, though single readings can be large or run the other way.
# Experiment: qHTS assay to identify small molecule antagonists of the vitamin D receptor (VDR) signaling pathway - cell viability counter screen (AID 743225); also: nearly all actives have a fitted effect of over 50% in size
# Details: VDR-bla HEK293T viability, CellTiter-Glo luminescence, 16 h; series mostly up to 61 µM; viability change, negative = cytotoxic: at the top concentration
# Excerpt: U.S. Tox21 Program National Center for Advancing Translational Sciences [NCATS] NIH Chemical Genomics Center [NCGC] U.S. Environmental Protection Agency [EPA] National Institutes of Environmental Health Sciences [NIEHS] National Toxicology Program [NTP] U.S. Food and Drug Administration [FDA] Tox21 Assay Overview: The vitamin D receptor (VDR), a member of nuclear hormone receptor superfamily, plays a critical role in calcium homeostasis and bone metabolism. It is also involved in cell differentiation and growth, and thrombogenicity. To identify the compounds that inhibit VDR signaling, the VDR-UAS-bla HEK 293T cell line (Invitrogen, Carlsbad, CA, USA) containing a beta-lactamase reporter gene under the control of an upstream activator sequence (UAS) was used to screen the Tox21 10K compound library. The cytotoxicity of the Tox21 compound library against the VDR-bla cell line was tested in parallel by measuring the cell viability using CellTiter-Glo assay (Promega, Madison, WI) in the same wells.
# Tox21 Assay Protocol Summary: VDR-bla cells were dispensed at 2,000 cells/5 uL of assay medium per well into black wall/clear-bottom 1536-well plates using a Multidrop Combi (Thermo Fisher Scientific, Waltham, MA) dispenser. After the assay plates were incubated at a 37C and 5% CO2 for 4 h, 23 nL of compounds dissolved in DMSO, positive controls or DMSO only was transferred to the assay plate by a Pintool station (Kalypsys, San Diego, CA), followed by addition of 1 uL of 1-alpha, 25-Dihydroxy Vitamin D3 (3 nM, final concentration in the wells) using a Bioraptr Flying Reagent Dispenser (FRD) workstation (Beckman Coulter, Indianapolis, IN). The plates were incubated at 37C and 5% CO2 for 16 h, and then 1 uL of LiveBLAzerTM B/G FRET substrate was added using a Bioraptr FRD. The plates were incubated at room temperature for 2 h and fluorescence intensity was measured by an Envision plate reader (PerkinElmer, Shelton, CT). For cell viability readout that measures cytotoxicity, 3 ul/well of CellTiter-Glo reagent was added into the assay plates using a Bioraptr FRD. After 30 min incubation at room temperature, the luminescence intensity in the plates was measured using a ViewLux plate reader (PerkinElmer).
# % is scaled to controls: 0 for no effect and ±100 for the full control effect; potency is read from the fitted curve at half-maximal effect.
Compound,"viability change, negative = cytotoxic",Potency
COc1ccc2c(c1)c(CC(=O)OCC(=O)O)c(C)n2C(=O)c1ccc(Cl)cc1,-15.5% (inactive),
NC(=O)COCCN1CCN(C(c2ccccc2)c2ccc(Cl)cc2)CC1 (stereo not given),-15.2% (inactive),
O=C(O)COc1nn(Cc2ccccc2)c2ccccc12,7.27% (inactive),
COC(=O)c1c(Cl)c(Cl)c(C(=O)OC)c(Cl)c1Cl,-13.7% (inactive),
C=COCC1CCC(CO)CC1 (stereo not given),-1.64% (inactive),
CCCc1cc(C(N)=S)ccn1,8.53% (inactive),
NC(=O)c1ccc(N)cc1,-9.24% (inactive),
COC(C)(C)CCCC(C)CC=O (stereo not given),7.46% (inactive),
CCOc1ccc(C(=O)OCCN(CC)CC)cc1,-10.1% (inactive),
NS(=O)(=O)c1ccccc1Cl,-0.337% (inactive),
CC(C)NCC(O)c1ccc(NS(C)(=O)=O)cc1 (stereo not given),0% [at 78.8 µM] (inactive),
CC(C)(CC(=O)O)C(=O)O,14.4% (inactive),
CCSC(=O)N(CC(C)C)CC(C)C,6.35% (inactive),
CN1N=C(C(N)=O)CCC1=O,-4.48% (inactive),
CN(C)CCCN1c2ccccc2CCc2ccc(Cl)cc21,,38.9 µM (active)
CCO/C([O-])=N/c1c[n+](N2CCOCC2)no1,10.7% (inactive),
Cc1c(O)cccc1O,4.87% [at 78.8 µM] (inactive),
Cc1ccc(C#N)cc1,-0.24% (inactive),
Brc1c(NC2=NCCN2)ccc2nccnc12,-3.85% (inactive),
CC/C=C\CC/C=C/CO,2.27% (inactive),

Compound,"viability change, negative = cytotoxic",Potency
CC(=O)OCC(CCn1cnc2cnc(N)nc21)COC(C)=O,13.2% (inactive),
CC(=O)OC/C=C(\C)CC/C=C(\C)CCC=C(C)C,3.13% (inactive),
O=c1n(CCO)c(=O)n(CCO)c(=O)n1CCO,,inactive
COc1nc(N)nc2c1ncn2[C@@H]1O[C@H](CO)[C@@H](O)[C@@H]1O,0.95% (inactive),
CN(C(=O)c1c(O)c2ccccc2n(C)c1=O)c1ccccc1,5.78% (inactive),
C=C[Si](OC(=C)C)(OC(=C)C)OC(=C)C,10.1% (inactive),
CCCC(=O)O[C@]1(C(=O)CO)CC[C@H]2[C@@H]3CCC4=CC(=O)CC[C@]4(C)[C@H]3[C@@H](O)C[C@@]21C,-16.9% (inactive),
COC(=O)c1ccc(C)cc1C1=NC(C)(C(C)C)C(=O)N1 (stereo not given),-16% (inactive),
CCn1ccnc1CC1COc2ccccc2O1 (stereo not given),10.4% (inactive),
CC1(C)C(O)C(C)(C)C1O (stereo not given),2.52% (inactive),
Cc1nc2c([nH]1)c(=O)n(C)c(=O)n2Cc1ccco1,3.57% (inactive),
CCS(=O)(=O)c1ccc(OC)c(C(=O)OC)c1,-0.529% (inactive),
Cc1cccn2c(=O)c(-c3nnn[nH]3)cnc12,-0.957% [at 28.5 µM] (inactive),
CC(C)NC(=O)NC(C)C,9.72% (inactive),
COCCc1ccc(OCC(O)CNC(C)C)cc1 (stereo not given),-2.71% (inactive),
O=C[C@H](O)[C@@H](O)[C@H](O)[C@H](O)CO,17.2% (inactive),
NC(CSCC(=O)O)C(=O)O (stereo not given),0.144% (inactive),
NCCc1cnc[nH]1,-4.6% (inactive),
CCCCC/C=C\CCC=O,7.7% (inactive),
O=c1cc(-c2ccccc2)oc2ccccc12,,inactive

# Source: PubChem BioAssay (Tox21)
